Source: PubChem BioAssay (Tox21)
Records with an inconclusive call do not appear. A call without a number means that no potency is given here. The source made the active and inactive calls. Unless noted, calls come from the whole dose curve.

target: Nuclear receptor ROR-gamma (Homo sapiens) (UniProt P51449); assay: qHTS assay to identify small molecule antagonists of the retinoid-related orphan receptor gamma (ROR-gamma) signaling pathway (AID 1159521; active = well fitted inhibition curve with a large enough effect in the repeat runs;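 note: CHO cells with doxycycline inducible ROR-gamma driving an RORE luciferase reporter; top concentration of the series differs between compounds; nearly all actives have a fitted effect of over 50% in size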); settings: Tet-on RORgamma CHO cells, RORE-luciferase, 16 h; series mostly up to 92.4 µM
Outline: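 Decreased RORE-driven luciferase luminescence indicates antagonism. Tet-on RORγ CHO cells received compound, then 1 uM final doxycycline 2 h later; signal read after 16 h incubation.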

Compound | Potency | activity change, negative = inhibition
Cc1ccc(N)cc1[N+](=O)[O-] | inactive | 
C=CCOCC(O)CS(=O)(=O)O (stereo not given) | inactive | 
COc1cccc(OC)c1 | inactive | 
CCC(C(=O)NC(N)=O)c1ccccc1 (stereo not given) | inactive | 
CC(=O)NC(Cc1ccccc1)C(=O)O (stereo not given) | inactive | 
CC(C)[C@H](N)C(=O)OCCOCn1cnc2c(=O)[nH]c(N)nc21 | inactive | 
CCCCc1ccc(N)cc1 | inactive | 
CCCCCCCCCCCCCCC | inactive | 
CCCCCC[C@@H](CCC)C(=O)O | inactive | 
O=C(O)Cc1cc(I)c(Oc2cc(I)c(O)c(I)c2)c(I)c1 | inactive | 
C=C(C)C(=O)NCCC[N+](C)(C)C | inactive | 
CC(=O)OC(C)(C)C | inactive | 
C=C(C)C1CC=C(C)C(O)C1 (stereo not given) | inactive | 
CCCCCCCCCCCCCCCCCCOCC(O)CO (stereo not given) | inactive | 
O=C(O)/C=C/c1ccc(Cn2ccnc2)cc1 | inactive | 
CC(=O)CCc1ccc(O)cc1 | inactive | 
C1CCCCCCCCCCC1 |  | -5.57% [at 19 µM] (inactive)
COC(=O)CCCCCCCCC(=O)OC | inactive | 
OCC(O)[C@@H](O)[C@H](O)[C@H](O)CO[C@H]1O[C@H](CO)[C@@H](O)[C@H](O)[C@H]1O (stereo not given in full) | inactive | 

Compound | Potency | activity change, negative = inhibition
CC(C)(C)C(=O)/C=C/c1ccc(Cl)cc1 | inactive | 
COC(=O)[C@H]1[C@H]2C[C@@H]3c4[nH]c5cc(OC)ccc5c4CCN3C[C@H]2C[C@@H](OC(=O)COc2ccc(OC)cc2)[C@@H]1OC | inactive | 
CCCCOCC(C)OCC(C)O (stereo not given) | inactive | 
CC(C)(C)OC(=O)N1C[C@@H](F)C[C@H]1C(=O)O | inactive | 
NC(=O)c1ncn([C@@H]2O[C@H](CO)[C@@H](O)[C@H]2O)c1N | inactive | 
CC(C)c1ccc2oc3nc(N)c(C(=O)O)cc3c(=O)c2c1 | inactive | 
C/C=C1\C(=O)C[C@H]2[C@@H]3CCC4=CC(=O)CC[C@]4(C)[C@H]3CC[C@]12C | inactive | 
Cc1nc(-c2ccc(OCC(C)C)c(C#N)c2)sc1C(=O)O | inactive | 
Fc1ccccc1-c1ccccc1 | inactive | 
Nc1nc2c(ncn2CCC(CO)CO)c(=O)[nH]1 | inactive | 
CCCCCCCCN(C)CCCCCCCC | inactive | 
FC(F)(F)C(F)(F)C(F)(F)C(F)(F)C(F)(F)C(F)(F)C(F)(F)C(F)(F)C(F)(F)C(F)(F)F |  | 29.3% [at 8.39 µM] (inactive)
CCC(=O)Nc1cccc(N)c1 | inactive | 
COC[C@H](c1ccc(C(F)(F)F)cc1)N1CCN(C2(C)CCN(C(=O)c3c(C)ncnc3C)CC2)C[C@H]1C | inactive | 
COCCOC(=O)CC#N | inactive | 
CN(C)CCOC(c1ccc(Cl)cc1)c1ccccn1 (stereo not given) | inactive | 
CCCCCCOC(=O)c1ccccc1O | inactive | 
CCC(=O)/C=C/c1ccc(OC)cc1 | inactive | 

test system: not listed separately; assay: qHTS assay to identify small molecule agonists of the AP-1 signaling pathway - cell viability counter screen (AID 1159525); settings: ME-180 AP-1-bla cells viability, ATP luminescence, 5 h; series mostly up to 76.8 µM; note: nearly all actives have a fitted effect of over 55% in size
Outline: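 Each titration point was normalised to DMSO and tetra n-octyl ammonium bromide controls. The read was Cell Titer Glo luminescence after 30 min at RT, following 5 h compound exposure of ME-180 AP-1-bla cells at 37 °C.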

Compound | outcome
COc1cccc(OC)c1 | inactive
CC(=O)NC(Cc1ccccc1)C(=O)O (stereo not given) | inactive
CCCCCCCCCCCCCCC | inactive
CCCCCCCCCCCCCCCCCCOCC(O)CO (stereo not given) | inactive
CC(C)(C)C(=O)/C=C/c1ccc(Cl)cc1 | inactive
COC(=O)[C@H]1[C@H]2C[C@@H]3c4[nH]c5cc(OC)ccc5c4CCN3C[C@H]2C[C@@H](OC(=O)COc2ccc(OC)cc2)[C@@H]1OC | inactive
CCCCOCC(C)OCC(C)O (stereo not given) | inactive
Cc1nc(-c2ccc(OCC(C)C)c(C#N)c2)sc1C(=O)O | inactive
CCCCCCCCN(C)CCCCCCCC | inactive
CCC(=O)Nc1cccc(N)c1 | inactive
CCC(=O)/C=C/c1ccc(OC)cc1 | inactive

test system: not listed separately; assay: qHTS assay to identify small molecule agonists of the AP-1 signaling pathway (AID 1159526); settings: ME-180 (cervical carcinoma) AP-1-bla reporter, beta-lactamase FRET ratio, 5 h; series mostly up to 76.8 µM

Compound | Potency | activation
Cc1ccc(N)cc1[N+](=O)[O-] | inactive | 
C=CCOCC(O)CS(=O)(=O)O (stereo not given) | inactive | 
COc1cccc(OC)c1 | inactive | 
CCC(C(=O)NC(N)=O)c1ccccc1 (stereo not given) | inactive | 
CC(=O)NC(Cc1ccccc1)C(=O)O (stereo not given) | inactive | 
CC(C)[C@H](N)C(=O)OCCOCn1cnc2c(=O)[nH]c(N)nc21 | inactive | 
CCCCc1ccc(N)cc1 | inactive | 
CCCCCCCCCCCCCCC | inactive | 
CCCCCC[C@@H](CCC)C(=O)O | inactive | 
O=C(O)Cc1cc(I)c(Oc2cc(I)c(O)c(I)c2)c(I)c1 | inactive | 
C=C(C)C(=O)NCCC[N+](C)(C)C | inactive | 
CC(=O)OC(C)(C)C | inactive | 
C=C(C)C1CC=C(C)C(O)C1 (stereo not given) | inactive | 
CCCCCCCCCCCCCCCCCCOCC(O)CO (stereo not given) | inactive | 
O=C(O)/C=C/c1ccc(Cn2ccnc2)cc1 | inactive | 
CC(=O)CCc1ccc(O)cc1 | inactive | 
C1CCCCCCCCCCC1 |  | -0.287% [at 15.8 µM] (inactive)
COC(=O)CCCCCCCCC(=O)OC | inactive | 
OCC(O)[C@@H](O)[C@H](O)[C@H](O)CO[C@H]1O[C@H](CO)[C@@H](O)[C@H](O)[C@H]1O (stereo not given in full) | inactive | 

Compound | Potency | activation
CC(C)(C)C(=O)/C=C/c1ccc(Cl)cc1 | inactive | 
COC(=O)[C@H]1[C@H]2C[C@@H]3c4[nH]c5cc(OC)ccc5c4CCN3C[C@H]2C[C@@H](OC(=O)COc2ccc(OC)cc2)[C@@H]1OC | inactive | 
CCCCOCC(C)OCC(C)O (stereo not given) | inactive | 
CC(C)(C)OC(=O)N1C[C@@H](F)C[C@H]1C(=O)O | inactive | 
NC(=O)c1ncn([C@@H]2O[C@H](CO)[C@@H](O)[C@H]2O)c1N | inactive | 
CC(C)c1ccc2oc3nc(N)c(C(=O)O)cc3c(=O)c2c1 | inactive | 
C/C=C1\C(=O)C[C@H]2[C@@H]3CCC4=CC(=O)CC[C@]4(C)[C@H]3CC[C@]12C | inactive | 
Cc1nc(-c2ccc(OCC(C)C)c(C#N)c2)sc1C(=O)O | inactive | 
Fc1ccccc1-c1ccccc1 | inactive | 
Nc1nc2c(ncn2CCC(CO)CO)c(=O)[nH]1 | inactive | 
CCCCCCCCN(C)CCCCCCCC | inactive | 
FC(F)(F)C(F)(F)C(F)(F)C(F)(F)C(F)(F)C(F)(F)C(F)(F)C(F)(F)C(F)(F)C(F)(F)F |  | 7.26% [at 6.97 µM] (inactive)
CCC(=O)Nc1cccc(N)c1 | inactive | 
COC[C@H](c1ccc(C(F)(F)F)cc1)N1CCN(C2(C)CCN(C(=O)c3c(C)ncnc3C)CC2)C[C@H]1C | inactive | 
COCCOC(=O)CC#N | inactive | 
CN(C)CCOC(c1ccc(Cl)cc1)c1ccccn1 (stereo not given) | inactive | 
CCCCCCOC(=O)c1ccccc1O | inactive | 
CCC(=O)/C=C/c1ccc(OC)cc1 | inactive | 
